# Compounds with a hit are over-represented: about 7.6% of the library has one in this group of screens.
# Giardia kill – Small Molecules that selectively kill Giardia lamblia: qHTS; Giardia lamblia trophozoite viability; activity change, % at 7.66 µM, hits read low; actives 0.15% (n = 340,000); in the data active means activity change below about -80%; inconclusive means between about -30% and that limit;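 further: parasites exposed to compound for two days anaerobically before the ATP read; on the % scale 0 is the no-effect control and ±100 the full control effect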
#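 Media and compound were dispensed first, then trophozoites at 100 cells/well; plates sat 48 hrs at 37 deg C without oxygen before ATP luminescence reagent was added and read after 15-30 min at room temperature.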
# RORgamma inh – qHTS for inhibitors of ROR gamma transcriptional activity | Drosophila S2 Gal4-RORgamma UAS-luciferase reporter, 20 h | Potency, µM (top dose mostly 53.6 µM), for the others: top-dose activity change, negative = inhibition, hits mostly inhibitors | actives 5.4% (n = 310,000) | AID 2551, 2010; further: potency means the concentration at half of the fitted maximal effect; on the % scale 0 is the no-effect control and ±100 the full control effect; nearly all actives have a fitted effect of over 60% in size
# Target sequence (P51450 whole entry, looked up, the tested form may be a part): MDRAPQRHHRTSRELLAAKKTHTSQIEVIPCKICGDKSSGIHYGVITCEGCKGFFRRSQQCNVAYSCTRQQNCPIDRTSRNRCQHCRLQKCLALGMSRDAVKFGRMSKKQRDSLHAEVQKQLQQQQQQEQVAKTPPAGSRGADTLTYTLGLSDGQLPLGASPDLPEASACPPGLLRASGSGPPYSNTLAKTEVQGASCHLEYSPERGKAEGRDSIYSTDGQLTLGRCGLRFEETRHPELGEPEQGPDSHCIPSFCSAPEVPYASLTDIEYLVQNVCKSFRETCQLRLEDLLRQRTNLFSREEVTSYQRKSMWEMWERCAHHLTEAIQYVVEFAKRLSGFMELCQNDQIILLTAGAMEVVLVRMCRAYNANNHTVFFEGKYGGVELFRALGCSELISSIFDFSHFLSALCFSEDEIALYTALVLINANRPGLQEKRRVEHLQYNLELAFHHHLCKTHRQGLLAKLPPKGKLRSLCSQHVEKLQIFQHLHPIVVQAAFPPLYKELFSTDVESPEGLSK
#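 A Gal4/UAS one-hybrid system in insect cells: metallothionein-promoter Gal4–ROR gamma fusion plus Photinus luciferase reporter. Copper sulfate 700 uM final, 20 hr ambient incubation, luminescent detection after 10 min with reagent.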
# Gal4-VP16 FLuc – VP16 counterscreen qHTS for inhibitors of ROR gamma transcriptional activity; Drosophila S2 Gal4-VP16 UAS-luciferase, luminescence, 20 h; Potency, µM (top dose mostly 53.6 µM), for the others: at the top dose activity, negative = inhibition, actives largely listed as inhibitors; actives 3.5% (n = 310,000); AID 2546, 2010;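 further: Gal4-VP16 expression switched on by copper sulfate through the metallothionein promoter; potency means the concentration at half of the fitted maximal effect; on the % scale 0 is the no-effect control and ±100 the full control effect; nearly all actives have a fitted effect of over 50% in size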
# p53 reactivator – qHTS assay for re-activators of p53 using a Luc reporter. Potency, µM (top dose mostly 92.2 µM), without a hit: top-dose activity change, positive = activation, most hits filed as activators. actives 0.063% (n = 320,000). H1299 p53-A138V BP100-luciferase reporter, luminescence, 24 h; further: potency means the concentration at half of the fitted maximal effect; % of control where 0% means no effect; nearly all actives have a fitted effect of over 45% in size
#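 H1299 (p53-null), stable ts p53-A138V + BP100-Luc; 1000 cells/well, Opti-MEM/10% FBS; cpd 4 pt, 1:5; 24 h, 37 deg C, 5% CO2; detection reagent 10 min RT; luminescence.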
# ELG1 repair inh – qHTS screen for small molecules that inhibit ELG1-dependent DNA repair in human embryonic kidney (HEK293T) cells expressing luciferase-tagged ELG1; HEK293T ELG1-luciferase reporter, luminescence, 16 h; DNA damage induced by 5-fluorouridine; Potency, µM (series often up to 46.1 µM), without a hit: at the top dose activity change, negative = inhibition, hits mostly inhibitors; actives 2.3% (n = 330,000); further: potency means the concentration at half of the fitted maximal effect; on the % scale 0 is the no-effect control and ±100 the full control effect; nearly all actives have a fitted effect of over 55% in size
#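 Overnight (16 hr) co-exposure of 2,000 cells/well to 5-fluorouridine and compound at 37 °C preceded detection. Luciferase was quantified via ONE-Glo luminescence; loss of signal denotes inhibition.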
# BRCA1 expr act – qHTS Assay to Identify Small Molecule Activators of BRCA1 Expression; MCF7-BRCA1-FFLuc reporter, luminescence, 48 h; response scale: scaled: vehicle 0%, 10 µM genistein 100%; Potency, µM (doses to about 46.1 µM), for inactives: at the highest dose activation, actives largely listed as activators; actives 1.1% (n = 380,000); AID 624202, 2012; further: potency means the concentration at half of the fitted maximal effect; nearly all actives have a fitted effect of over 80% in size
#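 First, MCF7-BRCA1-FFLuc cells (2000/well) attach for 2 h; next, compounds are pin-added and incubated 48 h at 37 °C; finally, luciferase reagent is added and luminescence read after 15 min.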
# * hit, by the source's call; ? = inconclusive; · = not tested or not shown; [ ] = another dose, or the depositor's remark. Unless noted, the call rests on the fitted dose curve; in most records, active means well fitted curve in the direction sought with a large enough effect; inconclusive means small, poorly fitted or top-dose-only effect, or another doubt; inactive means no such curve, though single readings can be large; an effect the other way counts as inactive or inconclusive.
SMILES,Giardia kill,RORgamma inh,Gal4-VP16 FLuc,p53 reactivator,ELG1 repair inh,BRCA1 expr act
Cc1ccc(Cn2c(N3CCN(CCO)CC3)nc3c2c(=O)n(C)c(=O)n3C)cc1,-6,14%,3%,-3%,2%,-3%
Cc1ccc(NC(=O)CCC(=O)N/N=C/c2ccc(O)cc2)cc1,-7,6%,1%,4%,?,-3%
O=C(/C=C/c1ccc([N+](=O)[O-])cc1)c1cccnc1,-13,?,22µM*,-30%,?,-18%
Cc1ccccc1N=C/C=C1/C=C(c2ccccc2)OC(C)(C)O1,-21,?,1%,-7%,13µM*,-60%
NNC(=O)c1ccncc1,-12,?,-2%,5%,1%,16%
CCn1c(C(c2ccccc2)c2ccccc2)n[nH]c1=S,-3,?,?,-4%,-1%,-20%
COc1cccc(/C=N/NC(=O)CNC(=O)c2ccc3c(c2)OCCO3)c1O,13,0.63µM*,4.5µM*,?,?,-56%
COc1ccc2nc(NC(=O)c3ccc4ncsc4c3)sc2c1,16,-5%,-15%,?,?,?
CC(C)CN1C(=O)c2ccc(C(=O)Nc3ccncc3)cc2C1=O,-9,?,20µM*,1%,?,-5%
NC(=S)N/N=C1\CC(c2ccc3c(c2)OCCO3)Oc2ccc(F)cc21 (stereo not given),0,6.3µM*,6.3µM*,5%,-15%,-27%
NC(=O)c1ccc(-n2nnnc2SCC(=O)Nc2ccccc2-c2ccccc2)cc1,-1,?,1%,-9%,?,-9%
CCOC(=O)C1=C(N)OC2=C(C(=O)CCC2)C1c1ccc2c(c1)OCO2 (stereo not given),19,·,·,·,·,-16%
C=C(C)COc1cc2oc(=O)c(CC(=O)N3C[C@H]4C[C@@H](C3)c3cccc(=O)n3C4)c(C)c2cc1Cl,5,35%,-10%,4%,-6%,-19%
Cc1c(C(=O)NCc2c(F)cc(F)cc2F)oc2ccc(S(=O)(=O)N3CCOCC3)cc12,-5,-1%,-4%,-2%,29µM*,-25%
S=C1NCN(CCc2ccccc2)CN1Cc1ccccc1,-6,5%,3%,0%,0%,1%
Cc1cc(NC(=O)CSc2nnc(-c3cccc(Cl)c3)o2)no1,-26,?,-5%,-16%,0%,-13%
CC(=O)c1ccc(N2CCN(S(=O)(=O)c3ccc4c(c3)CC(C)N4C(=O)C3CC3)CC2)cc1 (stereo not given),-2,-41%,11µM*,0%,?,14%
Cc1ccc(NC(=O)c2ccc(COc3ccccc3[N+](=O)[O-])o2)nc1,11,·,·,-1%,?,5%
Cc1ccccc1OCC(=O)NNC(=S)NC(=O)c1ccccc1[N+](=O)[O-],9,-8%[10 µM],-24%,-5%,-5%,-9%
S=C(c1cn(CCOc2cccc3ccccc23)c2ccccc12)N1CCCC1,-10,11µM*,?,1%,-22%,-56%
CN(C)CCN1C(=O)C(=O)/C(=C(/O)c2ccc(F)cc2)C1c1ccccc1 (stereo not given),-6,-5%,-3%,0%,-4%,-14%
O=c1cc(CSc2nnc(-c3cccs3)n2Cc2ccccc2)nc2sc3ccccc3n12,-22,?,14µM*,-5%,?,-70%
O=c1c2ccccc2nnn1CSc1nnc2ccccn12,-4,-18%,1%,?,?,5.6µM*
